PubChem BioAssay (NCATS)
Values joined by “and” are separate entries in the source; they are usually repeats but may differ in a detail not shown here. Equal entries are not always repeated. Records with an inconclusive call do not appear. Active and inactive are the calls of the source. Unless noted, calls come from the whole dose curve; as a rule, active = well fitted curve in either direction with a large enough effect (not every such curve was filed as active); inconclusive = small, poorly fitted or top-dose-only effect, or another doubt; inactive = flat fitted curve, though single readings scatter.

Legend:
[1] = target: Cytochrome P450 1A2 (Homo sapiens) (UniProt P05177); assay: p450-cyp1a2 (AID 410; calls by dose curve;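 note: -100% = full effect of reference inhibitor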)
In short: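 Luminescent demethylation readout: Luciferin-ME (100uM, equal to Km) turned over by 20nM CYP1A2 for 60 min at room temperature after NADPH regeneration addition, following 10 min compound preincubation. Normalization used 57 uM furafylline as full inhibition.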

[2] = NFAT Signaling Pathway (AID 444); settings: Jurkat NFAT-bla M1, carbachol, beta-lactamase ratio, 5 h;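 note: carbachol stimulus at about its EC50 of 1 µM final; % is set by controls: 0 for no effect and ±100 for the full control effect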
In short: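 Jurkat cells carrying an NFAT-driven β-lactamase reporter and co-transfected muscarinic M1 receptor were treated with compound plus carbachol (1 uM final, an EC50 level) for 5 h at 37 °C. CCF4 loading followed for 1 h at RT; 460/530 nm ratio gave %activity.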

[3] = Stat Signaling Pathway (AID 446);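 note: ME-180 cervical cancer cells given 40 pM IL-6 alongside compound; SIE-controlled beta-lactamase reporter measured as 460/530 nm FRET emission ratio; % is set by controls: 0 for no effect and ±100 for the full control effect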
In short: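 Emission at 460 and 530 nm (excitation 405 nm) reports SIE-controlled beta-lactamase in ME-180 cells. Cells received compound with 40 pM IL-6 for 5 hrs at 37 C; data scaled between 300 pM IL-6 and 125 nM JAK-inhibitor controls.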

[4] = target: Glucocorticoid receptor (Homo sapiens) (UniProt P04150); assay: GR-GFP Redistribution (AID 450;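 active = compounds whose dose series gives a full or clear partial fitted curve of increased nuclear translocation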; note: potency is the fitted concentration of half-maximal effect); settings: U2OS GR-GFP nuclear translocation, laser cytometry, 2 h
[5] = target: Glucocorticoid receptor (Homo sapiens) (UniProt P04150); assay: GR-EFC Redistribution (AID 451; calls by dose curve; note: potency is the fitted concentration of half-maximal effect); settings: CHO-K1 GR-EFC translocation, beta-gal luminescence, 2 h
In short: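 CHO-K1 cells stably expressing nuclear-localized β-gal enzyme acceptor and GR fused C-terminally to the enzyme donor fragment; ligand-driven nuclear translocation restores β-gal by complementation. Compounds titrated up to 46 uM final, 2 h at 37 °C; luminescence read.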

[6] = target: Mitogen-activated protein kinase 10 (Mus musculus) (UniProt Q61831); assay: JNK3 AlphaScreen Assay (AID 530);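 note: kinase came from lysate of stimulated human HepG2 cells; signal reports phosphorylation of biotinylated GST-cJun 1-79 at Ser73 with 10 µM ATP; % is set by controls: 0 for no effect and ±100 for the full control effect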
In short: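 Phosphorylation of biotinylated GST-cJun(1-79) at Ser73 is measured by AlphaScreen proximity luminescence. Enzyme is JNK3 in HepG2 lysates activated with interleukin-1beta and tumor necrosis factor alpha; ATP is 10 uM final.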

[7] = target: 3',5'-cyclic-AMP phosphodiesterase 4B (Homo sapiens) (UniProt Q07343); assay: qHTS Assay for Inhibitors of PDE-IV (AID 607; active = well fitted activation curve with a large enough effect in the main read-out, with a control signal flat, not every such curve was filed as active; note: % of control where 0% means no effect)
In short: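 The readout is membrane depolarisation from a cAMP-sensing CNG channel, detected with a potential dye at ex 535/em 590. Cells were HEK293-derived (endogenous PDE-IV) at 1000 cells/well, titrated up to 22.9 uM final.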

[8] = qHTS Assay for Lipid Storage Modulators (AID 1519; calls by dose curve); settings: Drosophila S3 cells, BODIPY lipid droplet/cell ratio, laser cytometry, cells loaded with oleic acid
In short: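 Cells seeded at 5,000 per well were treated with compounds over a concentration series and loaded with oleic acid (400 uM, as added). Lipid droplet fluorescence (488 nm excitation, 500-530 nm channel) was read by laser-scanning cytometry and normalized to 20 uM Triacsin C.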

[9] = target: Cytochrome P450 3A4 (Homo sapiens) (UniProt P08684); assay: qHTS Assay for Inhibitors and Substrates of Cytochrome P450 3A4 (AID 884; active = well fitted curve in the direction sought with a large enough effect; an effect the other way counts as inactive or inconclusive; note: nearly all actives have a fitted effect of over 50% in size; note: potency is the fitted concentration of half-maximal effect)
In short: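 Luminescent readout of luciferin produced by CYP3A4 (20 nM) dealkylation of Luciferin-PPXE, 25 uM (its KM). NADPH-driven reaction ran 60 min at RT after 10 min compound preincubation; data scaled to 57 uM ketoconazole as 100% inhibition.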

[10] = target: Cytochrome P450 3A4 (Homo sapiens) (UniProt P08684); assay: qHTS Assay for Activators of Cytochrome P450 3A4 (AID 885; active = well fitted curve in the direction sought with a large enough effect; an effect the other way counts as inactive or inconclusive; note: nearly all actives have a fitted effect of over 65% in size; note: potency is the fitted concentration of half-maximal effect)
In short: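 Activators are scored by enhanced luminescence from CYP3A4 conversion of luciferin-PPXE (25uM, equal to KM) to luciferin, after 60 min at RT with an NADPH-regenerating system.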

[11] = target: Ubiquitin carboxyl-terminal hydrolase 1 (Homo sapiens) (UniProt O94782); assay: Inhibitors of USP1/UAF1: Pilot qHTS (AID 504865; active = well fitted curve in the direction sought with a large enough effect; an effect the other way counts as inactive or inconclusive; note: nearly all actives have a fitted effect of over 35% in size; note: potency is the fitted concentration of half-maximal effect)
In short: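 USP1/UAF1 complex at 1 nM preincubated 15 min at room temperature with compound, then Ub-Rho substrate added at 150 nM final. Fluorescence (480/540 nm) read kinetically in 50 mM HEPES pH 7.8, 0.5 mM EDTA, 1 mM TCEP, 0.1 mg/ml BSA, 0.01% Tween-20.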

[12] = AP1 Signaling Pathway (AID 357);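 note: ME-180 reporter cells stimulated with EGF at its EC50 level; % is set by controls: 0 for no effect and ±100 for the full control effect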
In short: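 Beta-lactamase reporter under AP-1 response element, ME-180 background. Stimulus: EC50 EGF. Compound exposure 5 h, 37 °C. Detection: CCF4, 2.5 h RT, 460/530 nm. Values: AC50 from titration.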

[13] = target: ATP-dependent 6-phosphofructokinase (Trypanosoma brucei brucei) (UniProt O15648); assay: qHTS Assay to Find Inhibitors of T. brucei phosphofructokinase: hit validation (AID 492961; active = well fitted curve in the direction sought with a large enough effect; an effect the other way counts as inactive or inconclusive)
In short: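 Percent activity derived from corrected luminescence, normalized between 0x and 1x enzyme controls, then fitted to concentration-response curves. Conditions: 1.25 nM PFK, 0.1 mM ATP, 0.5 mM F6P, 45 min RT.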

[14] = target: Luciferin 4-monooxygenase (Photinus pyralis) (UniProt P08659); assay: Biochemical firefly luciferase enzyme assay for NPC (AID 624030; active = well fitted curve in the direction sought with a large enough effect; an effect the other way counts as inactive or inconclusive;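 note: purified P. pyralis luciferase at 10 nM with luciferin and ATP substrate; 0% = DMSO and -100% = full luciferase inhibition by PTC124 control; nearly all actives have a fitted effect of over 70% in size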)
In short: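 Counter-screen for direct inhibition of the luciferase enzyme by approved-drug library compounds, run at 10 nM enzyme in 50 mM Tris acetate (final). Luminescence was read within 5 min of enzyme-buffer addition and normalized to PTC124 versus DMSO (0%).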

[15] = qHTS profiling for inhibitors of Plasmodium falciparum proliferation (AID 504749; active = well fitted curve in the direction sought with a large enough effect; an effect the other way counts as inactive or inconclusive;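 note: 0% = DMSO vehicle and full inhibition = artemisinin control; nearly all actives have a fitted effect of over 60% in size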); settings: P. falciparum in erythrocytes, SYBR Green DNA, 72 h, at 12.8 µM (top of the series)
In short: (§1)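 Quantitative HTS: compounds pinned into medium, infected erythrocytes added (0.3% parasitemia, 2.5% hematocrit), 72 h culture at 37 C under 5% CO2. Saponin/Triton lysis with SYBR Green I, overnight RT, then fluorescence read.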

[16] = system: C2A; assay: as above; settings: P. falciparum in erythrocytes, SYBR Green DNA, 72 h; series mostly up to 28.7 µM
In short: as §1

[17] = system: CP217; assay: as above; settings: P. falciparum in erythrocytes, SYBR Green DNA, 72 h; series mostly up to 28.7 µM
In short: as §1

[18] = system: CP252; assay: as above; settings: P. falciparum in erythrocytes, SYBR Green DNA, 72 h; series mostly up to 12.8 µM
In short: as §1

[19] = system: CP256; assay: as above; settings: P. falciparum in erythrocytes, SYBR Green DNA, 72 h; series mostly up to 28.7 µM
In short: as §1

[20] = system: CP262; assay: as above; settings: P. falciparum in erythrocytes, SYBR Green DNA, 72 h; series mostly up to 28.7 µM
In short: as §1

[21] = measured here: cell count channel max response
[22] = measured here: lipid channel max response

Sequence of Ubiquitin carboxyl-terminal hydrolase 1 (Homo sapiens) (O94782 whole entry, looked up): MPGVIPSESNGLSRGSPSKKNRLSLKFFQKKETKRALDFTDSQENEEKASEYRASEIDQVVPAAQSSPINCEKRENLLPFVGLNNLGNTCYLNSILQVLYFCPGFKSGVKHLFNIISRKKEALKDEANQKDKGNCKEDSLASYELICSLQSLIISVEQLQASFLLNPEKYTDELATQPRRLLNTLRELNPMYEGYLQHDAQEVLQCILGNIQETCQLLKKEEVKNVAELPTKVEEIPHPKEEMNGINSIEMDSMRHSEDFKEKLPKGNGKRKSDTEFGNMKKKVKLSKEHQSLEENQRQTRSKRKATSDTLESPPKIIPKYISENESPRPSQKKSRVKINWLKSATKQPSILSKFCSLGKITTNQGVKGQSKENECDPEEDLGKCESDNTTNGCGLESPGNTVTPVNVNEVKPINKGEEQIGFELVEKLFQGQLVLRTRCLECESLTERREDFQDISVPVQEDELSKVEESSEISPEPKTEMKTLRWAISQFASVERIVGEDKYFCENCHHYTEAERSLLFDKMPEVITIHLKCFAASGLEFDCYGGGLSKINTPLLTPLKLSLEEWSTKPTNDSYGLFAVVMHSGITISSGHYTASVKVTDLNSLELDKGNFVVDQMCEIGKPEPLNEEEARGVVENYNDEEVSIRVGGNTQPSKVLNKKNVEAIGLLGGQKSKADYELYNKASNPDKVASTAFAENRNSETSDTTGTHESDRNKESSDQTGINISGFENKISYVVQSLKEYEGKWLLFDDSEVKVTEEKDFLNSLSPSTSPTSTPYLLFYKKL
Sequence of Glucocorticoid receptor (Homo sapiens) (P04150 whole entry, looked up, the tested form may be a part): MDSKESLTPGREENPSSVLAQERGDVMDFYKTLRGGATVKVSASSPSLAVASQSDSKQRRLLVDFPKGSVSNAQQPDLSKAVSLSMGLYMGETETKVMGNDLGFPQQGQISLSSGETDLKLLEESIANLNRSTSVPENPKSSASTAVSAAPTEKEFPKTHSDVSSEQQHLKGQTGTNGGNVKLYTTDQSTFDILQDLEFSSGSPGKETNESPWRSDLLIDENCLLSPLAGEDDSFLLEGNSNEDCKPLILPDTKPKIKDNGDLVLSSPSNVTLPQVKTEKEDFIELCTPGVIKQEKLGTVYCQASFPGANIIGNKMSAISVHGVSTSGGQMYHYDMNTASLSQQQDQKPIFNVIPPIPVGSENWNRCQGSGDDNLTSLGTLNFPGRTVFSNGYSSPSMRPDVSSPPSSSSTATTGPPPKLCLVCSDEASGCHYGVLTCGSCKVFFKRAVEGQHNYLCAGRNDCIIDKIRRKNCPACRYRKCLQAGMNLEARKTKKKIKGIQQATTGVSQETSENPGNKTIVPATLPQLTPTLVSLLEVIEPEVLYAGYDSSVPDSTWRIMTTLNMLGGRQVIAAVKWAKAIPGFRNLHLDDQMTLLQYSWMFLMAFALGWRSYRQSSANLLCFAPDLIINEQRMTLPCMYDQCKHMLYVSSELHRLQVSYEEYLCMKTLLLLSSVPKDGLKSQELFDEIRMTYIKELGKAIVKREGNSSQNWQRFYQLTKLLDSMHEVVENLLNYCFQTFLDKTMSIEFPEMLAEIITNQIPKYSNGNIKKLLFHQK
Sequence of Cytochrome P450 3A4 (Homo sapiens) (P08684 whole entry, looked up): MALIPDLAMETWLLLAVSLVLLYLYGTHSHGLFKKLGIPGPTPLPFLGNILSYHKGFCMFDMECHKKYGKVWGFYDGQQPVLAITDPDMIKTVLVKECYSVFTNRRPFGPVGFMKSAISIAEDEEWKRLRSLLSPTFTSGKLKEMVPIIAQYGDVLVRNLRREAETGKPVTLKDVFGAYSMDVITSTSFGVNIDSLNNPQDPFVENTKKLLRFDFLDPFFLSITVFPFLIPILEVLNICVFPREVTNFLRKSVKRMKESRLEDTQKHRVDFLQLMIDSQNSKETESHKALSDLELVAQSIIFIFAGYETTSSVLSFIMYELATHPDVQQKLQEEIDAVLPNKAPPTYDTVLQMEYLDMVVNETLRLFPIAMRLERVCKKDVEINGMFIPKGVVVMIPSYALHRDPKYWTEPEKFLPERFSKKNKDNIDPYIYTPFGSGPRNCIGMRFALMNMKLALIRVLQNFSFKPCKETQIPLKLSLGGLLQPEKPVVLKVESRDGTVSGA
Sequence of Cytochrome P450 1A2 (Homo sapiens) (P05177 whole entry, looked up): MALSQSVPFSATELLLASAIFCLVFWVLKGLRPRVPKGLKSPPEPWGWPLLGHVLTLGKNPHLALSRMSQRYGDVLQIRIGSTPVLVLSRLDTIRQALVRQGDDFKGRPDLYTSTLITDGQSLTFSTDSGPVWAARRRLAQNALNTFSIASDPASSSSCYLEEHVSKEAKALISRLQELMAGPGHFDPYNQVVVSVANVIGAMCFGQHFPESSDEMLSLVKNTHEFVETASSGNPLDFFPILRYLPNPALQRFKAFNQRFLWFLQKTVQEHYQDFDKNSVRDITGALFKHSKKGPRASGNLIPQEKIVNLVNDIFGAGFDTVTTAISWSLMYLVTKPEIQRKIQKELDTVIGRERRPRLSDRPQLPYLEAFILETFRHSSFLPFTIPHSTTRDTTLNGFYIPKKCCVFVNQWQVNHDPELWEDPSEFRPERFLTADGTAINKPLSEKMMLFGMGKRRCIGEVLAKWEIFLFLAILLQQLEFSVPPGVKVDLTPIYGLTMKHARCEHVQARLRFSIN
Sequence of 3',5'-cyclic-AMP phosphodiesterase 4B (Homo sapiens) (Q07343 whole entry, looked up): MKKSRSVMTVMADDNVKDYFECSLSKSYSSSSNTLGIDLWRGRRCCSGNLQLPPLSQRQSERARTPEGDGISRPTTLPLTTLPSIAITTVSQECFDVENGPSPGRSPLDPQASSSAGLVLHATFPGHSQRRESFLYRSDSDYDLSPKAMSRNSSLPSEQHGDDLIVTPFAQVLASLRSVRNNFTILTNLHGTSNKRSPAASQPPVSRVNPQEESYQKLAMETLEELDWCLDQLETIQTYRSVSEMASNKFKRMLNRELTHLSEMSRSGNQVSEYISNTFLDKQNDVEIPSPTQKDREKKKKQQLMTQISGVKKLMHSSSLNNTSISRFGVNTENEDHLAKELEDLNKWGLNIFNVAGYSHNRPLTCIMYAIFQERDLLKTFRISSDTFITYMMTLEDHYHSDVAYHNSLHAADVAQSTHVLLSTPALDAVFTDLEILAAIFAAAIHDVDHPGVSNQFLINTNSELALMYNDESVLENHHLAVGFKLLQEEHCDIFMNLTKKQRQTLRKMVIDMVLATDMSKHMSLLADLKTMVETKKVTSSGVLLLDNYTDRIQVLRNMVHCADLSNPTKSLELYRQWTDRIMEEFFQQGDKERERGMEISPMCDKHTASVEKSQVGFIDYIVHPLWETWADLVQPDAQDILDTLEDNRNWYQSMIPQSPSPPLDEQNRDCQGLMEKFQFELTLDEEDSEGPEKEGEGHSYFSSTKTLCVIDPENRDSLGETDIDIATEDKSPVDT
Sequence of ATP-dependent 6-phosphofructokinase (Trypanosoma brucei brucei) (O15648 whole entry, looked up): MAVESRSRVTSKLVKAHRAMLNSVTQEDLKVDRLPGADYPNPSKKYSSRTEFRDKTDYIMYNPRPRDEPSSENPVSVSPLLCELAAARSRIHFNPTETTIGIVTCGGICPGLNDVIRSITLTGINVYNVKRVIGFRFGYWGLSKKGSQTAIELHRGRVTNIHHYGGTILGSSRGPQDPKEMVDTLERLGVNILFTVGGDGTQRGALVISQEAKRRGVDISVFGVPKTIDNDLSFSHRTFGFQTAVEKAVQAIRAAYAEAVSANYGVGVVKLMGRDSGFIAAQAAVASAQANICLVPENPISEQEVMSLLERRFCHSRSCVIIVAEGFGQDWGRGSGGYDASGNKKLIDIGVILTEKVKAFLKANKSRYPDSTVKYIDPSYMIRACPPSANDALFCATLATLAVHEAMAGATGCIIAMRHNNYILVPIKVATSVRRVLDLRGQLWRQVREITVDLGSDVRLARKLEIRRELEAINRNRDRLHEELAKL
Sequence of Luciferin 4-monooxygenase (Photinus pyralis) (P08659 whole entry, looked up): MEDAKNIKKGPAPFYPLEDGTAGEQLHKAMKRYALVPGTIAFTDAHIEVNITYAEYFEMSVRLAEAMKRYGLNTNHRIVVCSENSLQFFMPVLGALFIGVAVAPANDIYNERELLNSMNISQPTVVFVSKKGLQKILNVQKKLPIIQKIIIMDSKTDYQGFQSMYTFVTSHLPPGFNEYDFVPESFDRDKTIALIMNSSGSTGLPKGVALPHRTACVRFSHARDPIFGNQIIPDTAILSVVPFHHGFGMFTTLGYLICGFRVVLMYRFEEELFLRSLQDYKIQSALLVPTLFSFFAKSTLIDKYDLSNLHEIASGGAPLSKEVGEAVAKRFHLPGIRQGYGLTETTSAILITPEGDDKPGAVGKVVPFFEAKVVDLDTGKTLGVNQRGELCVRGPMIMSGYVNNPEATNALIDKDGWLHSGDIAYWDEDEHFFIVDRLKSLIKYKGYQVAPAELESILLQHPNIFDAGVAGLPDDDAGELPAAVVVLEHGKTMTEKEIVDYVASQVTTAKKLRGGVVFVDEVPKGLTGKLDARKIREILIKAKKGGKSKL

COc1ccc(C(=O)OC2C[C@H]3CC[C@@H](C2)N3C)cc1OC (stereo partly drawn)
-3.69%: max response [8, 21]
-3.27%: max response [8, 22]
inactive: Potency [1] | activity change, negative = inhibition ([2]; at 17.2 µM (top of the series)) -18.9% | outcome [3] | Potency [4] > 20.6 µM | Potency [5] > 20.6 µM | outcome [6] | Potency [7] | activity change, negative = inhibition ([8]; at 25.7 µM (top of the series)) 0.262%

C[C@@]12CC[C@H](O)C[C@@H]1CC[C@H]1[C@H]2CC[C@@]2(C)[C@@H](C3=CC(=O)OC3)CC[C@]12O
active: activity change, negative = inhibition ([2]; at 17.2 µM (top of the series)) -74.9% | Potency [9] 3.16 µM
-2.15%: max response [8, 21]
inactive: Potency [1] | outcome [3] | Potency [4] > 20.6 µM | Potency [5] > 20.6 µM | outcome [6] | Potency [10] | activity change, negative = inhibition ([8]; at 25.7 µM (top of the series)) -3.39% | Potency [11]
-7.35%: max response [8, 22]

Oc1ccc2c3c1O[C@H]1[C@@H](O)CC[C@]4(O)[C@H](C2)N(CC2CCC2)CC[C@@]314
0.408%: max response [8, 22]
inactive: outcome [12] | activity change, negative = inhibition ([2]; at 17.2 µM (top of the series)) -1.63% | Potency [4] > 20.6 µM | Potency [5] > 20.6 µM | outcome [6] | Potency [7] | activity change, negative = inhibition ([8]; at 25.7 µM (top of the series)) -2.99% | Potency [11]
3.75%: max response [8, 21]

C[N+]1(C)CCO[C@](O)(c2ccc(-c3ccc([C@]4(O)C[N+](C)(C)CCO4)cc3)cc2)C1
inactive: Potency [1] | activity change, negative = inhibition ([2]; at 17.2 µM (top of the series)) -13.9% | outcome [3] | Potency [4] > 20.6 µM | Potency [5] > 20.6 µM | outcome [6] | Potency [7] | activity change, negative = inhibition ([8]; at 25.7 µM (top of the series)) -0.651%
5.83%: max response [8, 22]
6.3%: max response [8, 21]

O=C(NCNC(=O)N[C@H]1C(=O)NC(=O)N1CO)N[C@H]1C(=O)NC(=O)N1CO
-8.35%: max response [8, 22]
inactive: outcome [12] | activity change, negative = inhibition ([2]; at 17.2 µM (top of the series)) -14% | Potency [5] > 20.6 µM | outcome [6] | Potency [7] | activity change, negative = inhibition ([8]; at 25.7 µM (top of the series)) -1.29% | Potency [11]
-9.3%: max response [8, 21]

CN1C[C@H](CO)C=C2c3cccc4[nH]cc(c34)C[C@@H]21
-5.9%: max response [8, 22]
active: Potency [11] 31.6 µM
-6.66%: max response [8, 21]
inactive: outcome [12] | outcome [3] | Potency [5] > 20.6 µM | outcome [6] | Potency [7] | Potency [10] | activity change, negative = inhibition ([8]; at 25.7 µM (top of the series)) 0.712%

C[N+]1([O-])[C@@H]2CC[C@H]1CC(OC(=O)[C@@H](CO)c1ccccc1)C2 (stereo partly drawn)
inactive: outcome [12] | outcome [3] | Potency [4] > 20.6 µM | Potency [5] > 20.6 µM | outcome [6] | Potency [7] | activity change, negative = inhibition ([8]; at 25.7 µM (top of the series)) -4.15% | Potency [13] | Potency [14] | activity, negative = inhibition ([15]; parasite line A) 1.56% | activity, negative = inhibition ([15]; parasite line B) -10% | Potency [16] | Potency [17] | Potency [18] | Potency [19] | Potency [20]
1.61%: max response [8, 21]
-2.94%: max response [8, 22]

CC[C@H]1C(=O)OC[C@H]1Cc1cncn1C
inactive: outcome [12] | activity change, negative = inhibition ([2]; at 38 µM (top of the series)) 27.4% and 31.8% | outcome [3] | Potency [10] | activity change, negative = inhibition ([8]; at 25.7 µM (top of the series)) 0.358% | Potency [11]
active: Potency [9] 3.16 µM
-6.45%: max response [8, 22]
-8.31%: max response [8, 21]

CC(=O)O[C@H]1CC[C@@]2(C)C(=CC[C@@H]3[C@H]2CC[C@]2(C)C(=O)CC[C@H]32)C1
active: Potency [10] 12.6 µM
-9.47%: max response [8, 21]
-12.6%: max response [8, 22]
inactive: outcome [12] | activity change, negative = inhibition ([2]; at 17.2 µM (top of the series)) -13.7% | Potency [5] > 20.6 µM | outcome [6] | Potency [7] | Potency [9] | activity change, negative = inhibition ([8]; at 25.7 µM (top of the series)) -0.861% | Potency [13] | Potency [14] | activity, negative = inhibition ([15]; parasite line A) 8.47% | activity, negative = inhibition ([15]; parasite line B) 10.9% | Potency [16] | Potency [17] | Potency [18] | Potency [19] | Potency [20]

CC(=O)O[C@H]1C[C@@H](O[C@@H]2[C@H](C)O[C@H](O[C@@H]3[C@H](C)O[C@H](O[C@@H]4CC[C@@]5(C)[C@@H](CC[C@]6(C)[C@]5(C)C[C@H](O)[C@]5(C)[C@@H](C7=CC(=O)OC7)CC[C@@]56O)C4)C[C@@H]3O)C[C@@H]2O)O[C@@H](C)[C@H]1O[C@H]1O[C@@H](CO)[C@@H](O)[C@@H](O)[C@@H]1O
-6.91%: max response [8, 21]
inactive: Potency [1] | Potency [4] > 20.6 µM | activity change, negative = inhibition ([8]; at 25.7 µM (top of the series)) -1.77% | Potency [11]
-8.38%: max response [8, 22]

O=C1C=C2C=C[C@H]3C[C@@]2(O1)[C@H]1CCCCN31
-17.3%: max response [8, 22]
inactive: Potency [1] | outcome [3] | Potency [4] > 20.6 µM and > 46 µM | Potency [5] > 20.6 µM and > 46 µM | Potency [7] | activity change, negative = inhibition ([8]; at 25.7 µM (top of the series)) -1.11% | Potency [11]
-16.7%: max response [8, 21]

C[N+]1=Cc2cc3c(cc2CC1)OCO3
22.1%: max response [8, 22]
15.4%: max response [8, 21]
inactive: Potency [1] | Potency [5] > 46 µM | outcome [6] | Potency [7] | Potency [9] | activity change, negative = inhibition ([8]; at 57.5 µM (top of the series)) 4.74%

C[C@H]1[C@@H](O)[C@@H](C)/C=C\C=CCC\C=C/C=C\C=C/C=C[C@@H](O[C@H]2O[C@@H](C)[C@@H](O)[C@@H](N)[C@@H]2O)C[C@@H]2O[C@@](O)(C[C@@H](O)[C@H]2C(=O)O)C[C@@H](O)[C@@H](O)CC[C@@H](O)C[C@@H](O)C[C@@H](O)CC(=O)O[C@H]1C
inactive: outcome [12] | activity change, negative = inhibition ([2]; at 17.2 µM (top of the series)) 1.26% | outcome [3] | outcome [6] | Potency [7] | activity change, negative = inhibition ([8]; at 25.7 µM (top of the series)) -0.591%
5.63%: max response [8, 21]
6.3%: max response [8, 22]
